# In ChEMBL document CHEMBL3988442, “University of Dundee, Small-Polar-MMV Screening Library” (2021):
# Screen size: about 66,000 compounds; about 960 (1.5%) showed an effect of 50% or more. The full list was thinned out, with strong results kept by preference.
# Test system: Trypanosoma brucei
# Assay: Trypanosoma brucei 72 hour study
# Type: functional, organism-based
# Design: scale not given: in the data most compounds retested in dose-response had high values
smiles,measurement,setting,value
CS(=O)(=O)c1ccccc1NCc1ccc(Cn2ccnc2)cc1,Percent Effect,"30 µM, 30.03 µM",-15.33%
CN(Cc1ccccn1)C1CC2(CCN(Cc3cccnc3)CC2)C1.O=C(O)C(F)(F)F.O=C(O)C(F)(F)F.O=C(O)C(F)(F)F,Percent Effect,"30 µM, 30.03 µM",-16.66%
CNCc1ccc(OCc2ccc3c(c2)OCCO3)cc1.Cl,Percent Effect,"30 µM, 30.03 µM",-35.77%
CCNCc1ccc(OCc2ccc3c(c2)OCCO3)cc1.Cl,Percent Effect,"30 µM, 30.03 µM",-18.34%
CCCNCc1ccc(OCc2ccc3c(c2)OCCO3)cc1.Cl,Percent Effect,"30 µM, 30.03 µM",56.18%
Cc1c(C(=O)N2CCCC(n3cccn3)C2)nnn1-c1ccccc1 (stereo not given),Percent Effect,10 µM,-41.06%
same,Percent Effect,"30.3 µM, […]",-3.586%
CNC(=O)CN1CCCC12CCN(Cc1c[nH]cn1)CC2.O=C(O)C(F)(F)F.O=C(O)C(F)(F)F,Percent Effect,"30 µM, 30.03 µM",-41.63%
Cc1ccc(-c2ccc(CC3NCCN(C)C3=O)cc2)cc1.Cl (stereo not given),Percent Effect,"30.3 µM, […]",-13.76%
CC(=O)N1CCN(Cc2ccco2)CC2(CC(=O)N(C)C2)C1.O=C(O)C(F)(F)F (stereo not given),Percent Effect,"30.3 µM, […]",-65.74%
Cn1cnnc1S(=O)(=O)C1CCN(S(=O)(=O)c2ccccc2F)CC1,Percent Effect,"30 µM, 30.03 µM",-32%
CCCNC(=O)c1nn(CC)cc1NC(=O)c1c(C)nn(C)c1C,Percent Effect,"30.3 µM, […]",45.33%
Cl.Fc1ccccc1Cn1c(C2CCNCC2)cc2cccnc21,Percent Effect,"30.3 µM, […]",37.09%
CC(=O)NCC(=O)N1CCCC(C(=O)c2ccc(C(C)(C)C)cc2)C1 (stereo not given),Percent Effect,"30.3 µM, […]",-72.68%
COCCN1CC[C@H](OC)[C@@H]1Cc1ccccc1.O=C(O)C(F)(F)F,Percent Effect,"30 µM, 30.03 µM",-24.73%
CCOc1ccc(Cl)cc1C1CCCCN1.Cl (stereo not given),Percent Effect,"30 µM, 30.03 µM",-10.24%
CN(C)C(=O)[C@H]1C[C@H]2OCC[C@H]2N(Cc2ccc3ccccc3n2)C1.O=C(O)C(F)(F)F.O=C(O)C(F)(F)F,Percent Effect,"30.3 µM, […]",-111.9%
O=C(O)C(F)(F)F.O=C([C@@H]1C[C@@H]2CCN(c3cccc(F)c3)C[C@H]2O1)N1CCCC1,Percent Effect,"30.3 µM, […]",-10.13%
CC(C)n1ccnc1C1CCN(Cc2ccc(Cl)c(F)c2)CC1,Percent Effect,"30 µM, 30.03 µM",33.49%
CNc1cc(C)nc(N2C[C@@H](C(=O)O)[C@H](C3CC3)C2)n1,Percent Effect,"30 µM, 30.03 µM",-4.016%
CC(=O)Nc1cc(C2CC2)nn1-c1nc(C)c(C)c(=O)[nH]1,Percent Effect,"30 µM, 30.03 µM",-12.81%
O=C(O)C(F)(F)F.O=C(c1cscn1)N1CCC2(CN(Cc3ccsc3)C2)C1,Percent Effect,"30 µM, 30.03 µM",-41.53%
CCn1nnc2c1C(COCCN(C)C)CN(Cc1ccc(C)s1)C2.O=C(O)C(F)(F)F.O=C(O)C(F)(F)F (stereo not given),Percent Effect,"30.3 µM, […]",-26.69%
O=C(O)C(F)(F)F.O=S(=O)(c1cccs1)N1CCCC2(COCCN(c3cccnc3)C2)C1 (stereo not given),Percent Effect,"30.3 µM, […]",53.4%
CCSc1cncc(N2CCC(C(=O)Nc3ccccn3)CC2)n1,Percent Effect,"30.3 µM, […]",12.36%
C1CCCN(C2CCCN(Cc3noc(C4CC4)n3)C2)CC1 (stereo not given),Percent Effect,"30.3 µM, […]",49.07%
CC1(C)CNC(=O)c2nc(-c3ccccc3)[nH]c2C1,Percent Effect,"30 µM, 30.03 µM",-21.93%
Cc1ccc(N2CC[C@H](OCC3CC3)[C@@H]2Cc2cnn(C)c2)nn1,Percent Effect,"30 µM, 30.03 µM",51.55%
Cc1cc(O)c(OCC(=O)/N=c2\[nH]c(C)cs2)cn1,Percent Effect,"30 µM, 30.03 µM",-14.8%
CC(C)CN1CCC(NC(=O)c2ccc(F)cc2I)CC1,Percent Effect,"30 µM, 30.03 µM",77.98%
CCn1ccnc1CN1CCCC(CO)(Cc2cccc(Cl)c2)C1 (stereo not given),Percent Effect,"30 µM, 30.03 µM",109.3%
Cc1ccc(CN(Cc2cccnc2)C2CC(C)(C)NC(C)(C)C2)s1.O=C(O)CC(O)(CC(=O)O)C(=O)O,Percent Effect,"30.3 µM, […]",78.89%
O=C(CCNCc1cc(O)c2cc(F)ccc2n1)N1CCCC1,Percent Effect,"30 µM, 30.03 µM",-42.31%
O=C(Nc1ccccn1)NC1CCN(c2ccccc2OC(F)F)C1 (stereo not given),Percent Effect,"30 µM, 30.03 µM",-33.53%
O[C@@H]1CN(c2cnc3ccccc3n2)CC[C@H]1c1ccc2c(c1)OCO2,Percent Effect,"30 µM, 30.03 µM",-17.33%
CC[C@@H]1N(Cc2ccc(OC)cc2)CCC[C@]12CCC(=O)N2CCOC.O=C(O)C(F)(F)F,Percent Effect,"30.3 µM, […]",-46.04%
O=C(O)c1cc(-c2ccc3c(c2)OCO3)cc(S(=O)(=O)NC2CC2)c1,Percent Effect,"30 µM, 30.03 µM",-10.73%
CC1c2ncc(COc3cccnc3)n2CCN1Cc1cnn(C)c1.O=C(O)C(F)(F)F.O=C(O)C(F)(F)F (stereo not given),Percent Effect,"30.3 µM, […]",2.727%
COc1cc(CN2CC(=O)N(c3ccc(C)cc3)CC2C)cc(OC)c1 (stereo not given),Percent Effect,"30 µM, 30.03 µM",-11.31%
O=C(c1c(O)cc(F)cc1F)N1CCc2cnccc21,Percent Effect,"30 µM, 30.03 µM",-42.5%
CN(C)c1ccc(C(CNS(=O)(=O)c2cccs2)N2CCCC2)cc1 (stereo not given),Percent Effect,"30 µM, 30.03 µM",-11.49%
CCCS(=O)(=O)N1C[C@@H](c2ccccc2)[C@@]2(CCNC2=O)C1,Percent Effect,"30.3 µM, […]",-54.35%
O=C(c1ccncc1)N1C[C@@H]2CC[C@H](C1)N(S(=O)(=O)c1cccnc1)C2,Percent Effect,"30 µM, 30.03 µM",-9.354%
Cc1nn(C)c(C)c1CCn1cncc1-c1ccc2c(c1)CC(C)N2C.Cl (stereo not given),Percent Effect,"30.3 µM, […]",26.67%
O=C(c1cc2ccccc2[nH]1)N1CCC(Nc2cccnn2)CC1,Percent Effect,"30.3 µM, […]",-25.8%
FC1(F)CCN(Cc2ccncc2)CC12CCN(c1cccnc1)C2.O=C(O)C(F)(F)F.O=C(O)C(F)(F)F.O=C(O)C(F)(F)F (stereo not given),Percent Effect,"30.3 µM, […]",-14.72%
CC(NC(=O)Nc1nccs1)C(=O)NC1CCCC1 (stereo not given),Percent Effect,"30 µM, 30.03 µM",-0.2762%
COc1cccc(C2CCCN2Cc2nnnn2C2CC2)c1 (stereo not given),Percent Effect,"30 µM, 30.03 µM",7.439%
CCS(=O)(=O)c1ccccc1N1CCC(NC(=O)NC2CCCC2)CC1,Percent Effect,"30 µM, 30.03 µM",7.94%
CCn1ccnc1CN1CCCC1C(=O)Nc1nccs1 (stereo not given),Percent Effect,"30.3 µM, […]",4.608%
CN(CCO)CC1COCCN1C(=O)C1CCCCC1.O=CO (stereo not given),Percent Effect,"30 µM, 30.03 µM",-4.713%
Cc1ccccc1CNC(=O)Cn1ncc2c1c(C)nn2C,Percent Effect,"30.3 µM, […]",-7.192%
O=C(O)C(F)(F)F.O=C(O)C(F)(F)F.O=C(c1ccncc1)N1CCC2(CC1)CCN(Cc1ccccn1)C2=O,Percent Effect,"30 µM, 30.03 µM",-9.957%
Cc1nn(C)c2ncnc(N3CCCC(C)(O)C3)c12 (stereo not given),Percent Effect,"30 µM, 30.03 µM",2.016%
Cc1ccc(O[C@@H]2C[C@H]3CN(C(=O)c4cccnc4)CCN3C2)cc1.O=C(O)C(F)(F)F.O=C(O)C(F)(F)F,Percent Effect,"30 µM, 30.03 µM",12.8%
c1nc(N2CCc3[nH]cnc3C2)c2cc[nH]c2n1,Percent Effect,"30 µM, 30.03 µM",75.2%
CN(Cc1ccc(C#N)cc1)c1ncc(C(N)=O)cc1Cl,Percent Effect,"30.3 µM, […]",12.46%
CCCc1ccc(N2CCN(Cc3nc4ccccc4n3C)CC2)cc1,Percent Effect,"30 µM, 30.03 µM",90.43%
CSc1ccc(-c2nc(CN3CCNCC3C)c(C)o2)cc1 (stereo not given),Percent Effect,"30.3 µM, […]",65.66%
CCN1CCCC(O)(c2nc(C)c(CCOc3ccccc3Cl)s2)CC1 (stereo not given),Percent Effect,"30.3 µM, […]",33.23%
CN1CCN([C@@H]2CCN(CC3=Cc4cc(Cl)ccc4OC3)C[C@H]2O)CC1,Percent Effect,"30.3 µM, […]",22.23%
Cc1occc1C(=O)N1CCC[C@]2(C[C@@H](OCc3ccccn3)CO2)C1.O=C(O)C(F)(F)F,Percent Effect,"30.3 µM, […]",-89.01%
O=C(Nc1ccccc1)c1ccc2c(c1)C1(CCCCC1)CN2.O=C(O)C(F)(F)F,Percent Effect,"30.3 µM, […]",97.07%
O=C1CN(C(=O)[C@H]2CC[C@]3(CC2)CNC(=O)c2ccccc2O3)CCN1,Percent Effect,"30.3 µM, […]",-6.646%
CSc1ccc(-c2nc(CN3CCC(C(N)=O)CC3)c(C)o2)cc1,Percent Effect,"30 µM, 30.03 µM",22.66%
CNC(=O)CN1CC[C@H]2CN(C(=O)c3ccoc3)C[C@H]2C1.O=C(O)C(F)(F)F,Percent Effect,"30.3 µM, […]",-45.09%
COc1cc(N2CC[C@@H]3O[C@H](C(=O)N(C)C)C[C@@H]32)ncn1.O=C(O)C(F)(F)F,Percent Effect,"30.3 µM, […]",-9.278%
C/C(Cl)=C/CNC(=O)[C@H]1CC[C@]2(CC1)CN(C)C(=O)c1ccccc1O2,Percent Effect,"30.3 µM, […]",-12.03%
Cc1c(Cl)cccc1S(=O)(=O)NCC(O)c1cccn1C (stereo not given),Percent Effect,"30.3 µM, […]",15.12%
NC1(C(=O)NCC2CCCN(Cc3cccc4nonc34)C2)CCC1 (stereo not given),Percent Effect,"30 µM, 30.03 µM",54.97%
Cc1cc(CNC(=O)c2cc(NC(=O)C(C)C)ccc2Cl)no1,Percent Effect,"30.3 µM, […]",-13.13%
COc1ccc(C(=O)NC[C@H]2COCc3nc4cc(C)ccc4n32)cc1,Percent Effect,"30.3 µM, […]",101.3%
CCc1nnsc1C(=O)N1CCCC(n2ccnc2C(C)C)C1 (stereo not given),Percent Effect,"30.3 µM, […]",-10.58%
COc1ccc(CN2CC(=O)N(c3ccc(C)cc3)CC2C)cc1O (stereo not given),Percent Effect,"30 µM, 30.03 µM",-20.88%
CCc1ccc(CN2Cc3nccn3CC(CN3CCOCC3)C2)o1.O=C(O)C(F)(F)F.O=C(O)C(F)(F)F.O=C(O)C(F)(F)F (stereo not given),Percent Effect,"30 µM, 30.03 µM",29.13%
Cc1nc(CN2CCCC(C)(CO)C2)no1 (stereo not given),Percent Effect,"30 µM, 30.03 µM",-41.91%
Cl.Cl.c1cnc(NCc2cncc3c2CCN(Cc2cccs2)C3)nc1,Percent Effect,"30 µM, 30.03 µM",-8.466%
Cc1cc(C(=O)N2CCN(c3nc4c(C(C)C)cccc4s3)CC2)no1,Percent Effect,"30 µM, 30.03 µM",-24.13%
Cn1cccc1C(O)CNS(=O)(=O)c1ccccc1Br (stereo not given),Percent Effect,"30.3 µM, […]",101.8%
Cl.O=C(Nc1cccc(F)c1)C1=NOC2(CCNCC2)C1,Percent Effect,"30.3 µM, […]",-7.13%
Cc1nc(C2CCNCC2)cc(N(C)Cc2cc3cc(F)ccc3[nH]2)n1,Percent Effect,"30 µM, 30.03 µM",7.512%
Cc1sc2c(C3CCNCC3)nc(Nc3cccc(F)c3)n2c1C.Cl,Percent Effect,"30.3 µM, […]",99.26%
COC1CN(C(=O)CC(C)(C)C)CCC(=O)N(C)c2ccccc21 (stereo not given),Percent Effect,"30.3 µM, […]",-11.06%
Nc1cc(C(=O)N2CCC(Oc3cccc(C(F)(F)F)c3)CC2)ccn1,Percent Effect,"30.3 µM, […]",19.92%
Cc1cc(-n2cccn2)ccc1CN1CCOCC(CN(C)C)C1 (stereo not given),Percent Effect,"30.3 µM, […]",-10.31%
